# Legend:
# Assay in all cases: DAPPL (digital affinity profiling via proximity ligation, sequencing); 10 mM Tris-HCl pH 7.5, 50 mM NaCl, 1 mM DTT, 4% glycerol, room temperature, 30 min; GST-TFs on glutathione beads, 16-mer random dsDNA library, 0.1% formaldehyde crosslink after washing; high values mean tight binding
# Conditions in all cases: protein: recombinant; tags: N-terminal GST; dsDNA, one strand shown
# FLI1 = molecular target: T1, FLI1 (Homo sapiens, UniProt Q01543 1-452)
# T1 sequence: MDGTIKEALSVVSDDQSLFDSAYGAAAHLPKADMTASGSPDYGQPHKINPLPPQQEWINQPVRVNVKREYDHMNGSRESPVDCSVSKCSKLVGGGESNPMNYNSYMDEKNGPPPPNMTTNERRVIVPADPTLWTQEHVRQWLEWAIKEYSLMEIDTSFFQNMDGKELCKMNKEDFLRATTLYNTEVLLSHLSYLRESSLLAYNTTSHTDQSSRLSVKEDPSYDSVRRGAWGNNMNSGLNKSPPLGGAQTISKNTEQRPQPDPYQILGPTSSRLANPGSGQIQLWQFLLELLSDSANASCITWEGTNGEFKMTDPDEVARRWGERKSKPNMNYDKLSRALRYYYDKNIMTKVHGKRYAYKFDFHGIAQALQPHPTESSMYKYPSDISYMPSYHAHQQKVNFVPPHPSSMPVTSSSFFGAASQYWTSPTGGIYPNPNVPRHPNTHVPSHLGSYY
# Outline: (§1)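 Human transcription factors fused to GST were expressed in yeast, captured on glutathione beads, given DNA barcodes and pooled with a GST-only negative control. Pools were incubated with 200 nmole of a 16-mer random double-stranded DNA library in Tris/NaCl/DTT/glycerol buffer at room temperature for 30 min. They were then washed, crosslinked with 0.1% formaldehyde, proximity-ligated (BsaI/T4 ligase, 1 h, 37 °C), PCR-amplified and sequenced on an Illumina NextSeq500. Binding signal is each 6-mer's read frequency for a factor divided by its frequency for the GST control.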
# ELK1 = molecular target: T2, ELK1 (Homo sapiens, UniProt P19419 1-428)
# T2 sequence: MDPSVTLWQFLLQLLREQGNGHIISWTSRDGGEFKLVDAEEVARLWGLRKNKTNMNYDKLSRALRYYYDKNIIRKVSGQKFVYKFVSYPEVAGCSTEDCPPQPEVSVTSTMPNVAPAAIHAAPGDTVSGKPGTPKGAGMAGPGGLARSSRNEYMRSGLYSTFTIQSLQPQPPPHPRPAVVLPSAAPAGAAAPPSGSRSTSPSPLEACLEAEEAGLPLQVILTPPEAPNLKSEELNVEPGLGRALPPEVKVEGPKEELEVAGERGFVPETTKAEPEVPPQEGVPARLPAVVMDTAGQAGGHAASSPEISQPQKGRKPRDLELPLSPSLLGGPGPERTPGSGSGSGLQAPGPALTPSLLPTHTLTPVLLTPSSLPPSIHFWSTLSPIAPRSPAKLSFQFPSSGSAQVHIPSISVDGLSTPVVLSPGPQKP
# Outline: as §1
# GABPA = molecular target: T3, GABPA (Homo sapiens, UniProt Q06546 1-454)
# T3 sequence: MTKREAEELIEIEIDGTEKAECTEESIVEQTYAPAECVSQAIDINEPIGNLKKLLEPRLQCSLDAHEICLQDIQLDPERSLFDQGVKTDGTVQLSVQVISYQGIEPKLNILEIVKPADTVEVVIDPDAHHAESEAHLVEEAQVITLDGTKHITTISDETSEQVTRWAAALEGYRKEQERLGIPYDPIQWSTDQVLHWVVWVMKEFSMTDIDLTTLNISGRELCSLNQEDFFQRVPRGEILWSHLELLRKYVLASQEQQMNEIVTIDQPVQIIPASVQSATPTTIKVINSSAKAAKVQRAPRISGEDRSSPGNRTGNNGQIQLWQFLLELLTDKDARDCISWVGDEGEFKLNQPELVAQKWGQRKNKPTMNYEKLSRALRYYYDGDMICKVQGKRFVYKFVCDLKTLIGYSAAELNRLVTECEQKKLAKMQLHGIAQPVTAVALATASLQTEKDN
# Outline: as §1
# ERG = molecular target: T4, ERG (Homo sapiens, UniProt P11308 1-479)
# T4 sequence: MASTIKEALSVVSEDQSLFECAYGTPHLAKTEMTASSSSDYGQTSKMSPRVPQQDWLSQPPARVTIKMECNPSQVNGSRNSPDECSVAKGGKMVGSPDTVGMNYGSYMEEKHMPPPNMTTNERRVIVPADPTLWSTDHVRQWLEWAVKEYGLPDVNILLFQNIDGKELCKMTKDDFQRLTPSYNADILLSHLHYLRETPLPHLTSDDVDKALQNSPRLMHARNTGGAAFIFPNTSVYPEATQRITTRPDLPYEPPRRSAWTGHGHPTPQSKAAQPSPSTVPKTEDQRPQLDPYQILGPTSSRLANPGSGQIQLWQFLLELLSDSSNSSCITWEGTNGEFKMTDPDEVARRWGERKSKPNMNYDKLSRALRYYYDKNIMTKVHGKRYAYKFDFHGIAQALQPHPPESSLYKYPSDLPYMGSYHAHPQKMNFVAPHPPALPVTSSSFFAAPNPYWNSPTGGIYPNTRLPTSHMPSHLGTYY
# Outline: as §1
# ELF1 = ELF1 (Homo sapiens, UniProt P32519 1-619)
# Outline: as §1
# EHF = molecular target: T5, EHF (Homo sapiens, UniProt Q9NZC4 1-300)
# T5 sequence: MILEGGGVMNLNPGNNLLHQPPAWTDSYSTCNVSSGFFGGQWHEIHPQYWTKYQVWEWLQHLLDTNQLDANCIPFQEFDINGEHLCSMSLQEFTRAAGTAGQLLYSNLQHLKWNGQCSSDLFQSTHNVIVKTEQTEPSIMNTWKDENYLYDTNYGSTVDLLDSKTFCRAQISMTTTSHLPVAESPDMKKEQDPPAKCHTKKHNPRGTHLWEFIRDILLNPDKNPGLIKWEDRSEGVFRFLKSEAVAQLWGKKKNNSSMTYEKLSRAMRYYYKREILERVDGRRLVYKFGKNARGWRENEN
# Outline: as §1
# SPI1 = SPI1 (Homo sapiens, UniProt P17947 1-270)
# Outline: as §1
# SPIB = SPIB (Homo sapiens, UniProt Q01892 1-262)
# Outline: as §1
# ELK3 = molecular target: T6, ELK3 (Homo sapiens, UniProt P41970 1-407)
# T6 sequence: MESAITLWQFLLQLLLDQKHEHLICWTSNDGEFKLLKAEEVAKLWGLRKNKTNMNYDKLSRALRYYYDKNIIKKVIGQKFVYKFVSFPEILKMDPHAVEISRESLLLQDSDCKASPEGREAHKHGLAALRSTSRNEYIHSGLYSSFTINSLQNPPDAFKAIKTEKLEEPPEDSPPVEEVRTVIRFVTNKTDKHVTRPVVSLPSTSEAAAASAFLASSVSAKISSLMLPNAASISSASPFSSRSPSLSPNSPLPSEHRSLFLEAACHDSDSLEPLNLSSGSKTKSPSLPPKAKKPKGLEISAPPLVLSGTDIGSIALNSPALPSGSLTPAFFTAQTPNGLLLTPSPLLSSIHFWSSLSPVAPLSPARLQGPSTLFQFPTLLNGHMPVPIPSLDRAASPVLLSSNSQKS
# Outline: as §1
# Sequence of ELF1 (P32519 whole entry): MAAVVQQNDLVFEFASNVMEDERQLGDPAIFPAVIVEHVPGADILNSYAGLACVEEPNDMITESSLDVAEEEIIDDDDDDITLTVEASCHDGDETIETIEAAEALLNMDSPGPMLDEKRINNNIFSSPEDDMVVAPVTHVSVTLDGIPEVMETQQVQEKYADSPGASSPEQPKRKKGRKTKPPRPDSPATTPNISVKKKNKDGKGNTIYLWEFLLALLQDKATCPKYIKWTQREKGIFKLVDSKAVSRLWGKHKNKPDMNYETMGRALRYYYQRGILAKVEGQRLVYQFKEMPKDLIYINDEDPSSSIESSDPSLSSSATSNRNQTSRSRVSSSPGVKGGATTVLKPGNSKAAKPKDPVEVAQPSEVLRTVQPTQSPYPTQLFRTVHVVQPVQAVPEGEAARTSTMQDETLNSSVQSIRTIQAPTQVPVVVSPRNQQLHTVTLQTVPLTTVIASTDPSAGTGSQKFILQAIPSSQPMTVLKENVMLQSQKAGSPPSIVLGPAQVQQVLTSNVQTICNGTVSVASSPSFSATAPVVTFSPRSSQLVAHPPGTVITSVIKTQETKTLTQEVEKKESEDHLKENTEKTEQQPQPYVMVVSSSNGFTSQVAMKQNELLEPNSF
# Sequence of SPIB (Q01892 whole entry): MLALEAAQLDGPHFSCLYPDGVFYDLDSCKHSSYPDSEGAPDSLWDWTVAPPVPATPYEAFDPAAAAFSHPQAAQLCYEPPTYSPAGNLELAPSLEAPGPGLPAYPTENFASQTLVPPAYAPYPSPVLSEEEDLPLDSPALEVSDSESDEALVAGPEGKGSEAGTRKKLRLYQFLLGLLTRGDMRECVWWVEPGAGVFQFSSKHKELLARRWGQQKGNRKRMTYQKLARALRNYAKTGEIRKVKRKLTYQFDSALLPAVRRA
sequence,measurement,setting,value
CTTCTG,binding signal,FLI1,"1.48 fold enrichment (6-mer frequency, TF over GST control)"
same,binding signal,ELK1,"1.34 fold enrichment (6-mer frequency, TF over GST control)"
same,binding signal,GABPA,"1.26 fold enrichment (6-mer frequency, TF over GST control)"
same,binding signal,ERG,"1.3 fold enrichment (6-mer frequency, TF over GST control)"
same,binding signal,ELF1,"1.34 fold enrichment (6-mer frequency, TF over GST control)"
same,binding signal,EHF,"1.27 fold enrichment (6-mer frequency, TF over GST control)"
same,binding signal,SPI1,"1.36 fold enrichment (6-mer frequency, TF over GST control)"
same,binding signal,SPIB,"1.32 fold enrichment (6-mer frequency, TF over GST control)"
same,binding signal,ELK3,"1.4 fold enrichment (6-mer frequency, TF over GST control)"

# Source: publication PMC7862700, “An all-to-all approach to the identification of sequence-specific readers for epigenetic DNA modifications on cytosine”
